This is a sample that favours compounds with a hit; in the whole collection about 3.6% have one here.
CendR NRP1 mod: modulators of CendR peptide binding to human neuropilin-1; AID 602438; FAM-RPARPAR peptide binding to NRP-1, fluorescence polarization; inhibition, % at 25 µM; 0.85% of 360,000 active;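 active means inhibition or corrected inhibition above about 18%, plus a signal ratio from 0.5 to 1.5, limit read from the data, passing the limit was not always enough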
NadD inh: blocks S. aureus nicotinate mononucleotide adenylyltransferase; purified NadD enzyme, colorimetric absorbance read-out; inhibition, % at 20 µM; AID 602399; 0.78% of 360,000 active; in the data active means inhibition above about 26%
FAS-TE inh: FAS thioesterase (human) inhibition. inhibition, % at 15 µM. P49327. recombinant FAS-TE, OMFH fluorogenic substrate, fluorescence endpoint. 0.67% of 360,000 active;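 active means compounds whose normalised, plate-corrected inhibition of enzyme fluorescence in the single-dose primary screen is 50% or more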
CRFR2-BP antag: CRF-BP/CRF-R2 complex antagonism. inhibition, % at 11.8 µM. AID 588475. 0.59% of 350,000 active. HEK293 CRF-R2/CRF-BP, CRF-induced calcium fluorescence;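 active means inhibition of the ligand-induced calcium signal above about 50% at the single tested concentration, limit read from the data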
Myeloid diff 2: promotes myeloid progenitor differentiation; ER-HoxA9 myeloid progenitors, lysozyme-GFP differentiation, flow cytometry; calls only at 10 µM; 1% of 360,000 active;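 active means normalized GFP-positive differentiation at or above the plate's own cutoff, the solvent-only control mean plus 3 SD; inconclusive means no clear call, values can overlap the other calls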;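 further: cells exposed to compound for four days before flow analysis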
NadD conf: NadD (S. aureus) inhibition, single concentration confirmation; shares compounds with NadD inh; purified S. aureus NadD, colorimetric enzyme assay; inhibition, % at 20 µM; 13% of 2,000 active; in the data active means inhibition mostly above about 42%, no sharp cut-off; inactive means mostly below about 42%
Numbers stand for hits; 0 = inactive; ? = inconclusive; - = no result given; + = active, no number.

SMILES	CendR NRP1 mod	NadD inh	FAS-TE inh	CRFR2-BP antag	Myeloid diff 2	NadD conf
CCc1cccc2cc3c(N)c(C(=O)Nc4ccc(S(=O)(=O)N5CCCC5)cc4)sc3nc12	0	44.1	0	0	+	0
COc1ccccc1-c1csc(C(C)(NC(C)=O)c2ccccc2)n1 (stereo not given)	0	0	0	-	0	-
CC(C)CNC(=O)c1cc([N+](=O)[O-])ccc1N1CCOCC1	0	0	0	0	0	-
CC(=O)N1CCN(c2ccc([N+](=O)[O-])cc2)CC1	0	0	0	0	0	-
COC(=O)c1ccc2nc(-c3ccccc3)c(Cc3ccccc3OC)n2c1	0	0	0	-	0	-
COCCC1CCCCN1C(=O)c1ccc2nc(Cc3ccccc3F)oc2c1 (stereo not given)	0	0	0	0	0	-
CCc1ccc(C(=O)NNC(=O)CCC2CCCCC2)cc1	0	0	0	0	0	-
CCN(CCn1cccn1)C(=O)C1CCC(=O)N(CC2CCCCC2)C1 (stereo not given)	0	0	0	0	0	-
O=C(COC(=O)c1ccc(NS(=O)(=O)c2cccs2)cc1)NCc1ccco1	0	30	0	0	0	0
COc1ccc(CCn2c(=N)c(S(=O)(=O)c3ccccc3)cc3c(=O)n4ccccc4nc32)cc1	0	0	0	0	0	-
Cn1c(=O)[nH]c(=O)c2c1nc(N1CCN(Cc3ccccc3)CC1)n2CCCc1ccccc1	0	0	0	0	0	-
COc1ccccc1CN(C)C(=O)c1ccccc1Sc1ccccc1C#N	0	0	0	0	?	-
CCN(CC)S(=O)(=O)c1ccc(C(=O)Nc2nnc(NC(=S)Nc3ccccc3)s2)cc1	0	47.2	0	0	0	0
CCc1ccc(C2CC(=O)N3CN(c4ccccc4)CSC3=C2C#N)cc1 (stereo not given)	0	64	0	0	0	0
O=C(NC(=S)NCC1CCCO1)c1ccc(Br)o1 (stereo not given)	0	0	0	0	0	-
N#C/C(=C/c1cn(-c2ccccc2)nc1-c1cccc(OCc2ccccc2)c1)C(=O)NCCCn1ccnc1	0	41	0	0	0	0
NS(=O)(=O)c1ccc(NC(=O)/C=C/c2cn(-c3ccccc3)nc2-c2cccc(Cl)c2)cc1	0	41	0	0	0	0
Cc1ccc(S(=O)(=O)N(C)C)cc1NC(=O)C1CCN(C(=O)Nc2ccccc2)CC1	0	0	0	0	0	-
O=c1cc(-c2ccc(O)c(-c3c(O)cc(O)c4c(=O)cc(-c5ccc(O)cc5)oc34)c2)oc2cc(O)cc(O)c12	0	77	0	0	0	66
COc1ccc(CN(C)C(=O)c2cccc(S(=O)(=O)N3CCCc4ccccc43)c2)c(OC)c1OC	0	0	0	0	0	-
CC(C)C1Cc2c(sc(NC(=S)NC(=O)c3ccccc3)c2C#N)CO1 (stereo not given)	0	0	0	0	0	-
CCOC(=O)/C=c1\s/c(=C\c2ccc3cc(OC)ccc3c2)c(=O)n1CC(=O)NCc1ccc2c(c1)OCO2	0	32.6	0	0	0	0
CN(C)/C=C(\C=N\OCc1ccc(Cl)cc1Cl)C(=O)Nc1ccc(Cl)c(Cl)c1	0	28.8	0	-	0	0
COc1cccc(N=Cc2c[nH][nH]c2=O)c1	0	0	0	0	0	-
O=C(Nc1nnc([C@H]2C[C@H](O)[C@@H](CO)O2)s1)Nc1ccc(F)cc1F	0	0	0	-	0	-
SMILES	CendR NRP1 mod	NadD inh	FAS-TE inh	CRFR2-BP antag	Myeloid diff 2	NadD conf
CC(C)CCn1cnc2c(oc3nc4c(cc32)CCCC4)c1=O	0	0	0	0	0	-
Cc1ccc(-c2nc(NC(=O)CSc3cc(C)c4ccccc4n3)ns2)cc1	0	31	0	0	0	0
CCc1ccc(NC(=O)C(C)OC(=O)c2cc(=O)[nH]c3ccc(S(=O)(=O)Nc4ccc(F)cc4)cc23)cc1 (stereo not given)	0	33.7	0	0	0	0
O=c1[nH]c2ccc(Cl)cc2c(-c2ccccc2)c1SC(=S)N1CCCCC1	0	37	0	0	0	0
O=C(CSc1nnc(-c2ccncc2)o1)Oc1ccccc1	0	0	0	0	0	-
O=C(Nc1cc(Cl)c(Cl)cc1Cl)c1cccnc1	0	0	0	0	0	-
CCCCC(CC)C(=O)Nc1cc(C(=O)NCCC)ccc1N1CCC2(CC1)CC(c1cccc(Br)c1)=NO2 (stereo not given)	0	30.6	0	0	0	0
COCCn1c(C)cc(C2=NNC(=Nc3ccccc3F)SC2)c1C	0	38	0	0	0	0
CCOC(=O)c1ccc(NS(=O)(=O)c2cc(-c3nnnn3CC)ccc2OC)cc1	0	0	0	0	0	-
Cc1ccc(C(C)C)c(OCc2ccc(C(=O)N/N=C/c3ccc(C(=O)O)cc3)cc2)c1	0	30	0	0	0	0
COc1ccc(C2C(C#N)=C3NC(=O)c4c(sc5c4CCCCC5)N3C3=C2C(=O)CC(C)(C)C3)cc1 (stereo not given)	0	61	0	0	0	0
C=CCSC1=N/C(=C\c2cc(OCC)c(OC(C)=O)c([N+](=O)[O-])c2)C(=O)S1	0	32.5	0	53.4	0	0
CN(c1ccccc1)S(=O)(=O)c1ccc(Cl)c(C(=O)Nc2ccc(-c3nc4ccccc4[nH]3)cc2)c1	0	33.5	0	0	0	0
C=CC[C@@H](CC(=O)N[C@H](CO)Cc1ccccc1)C(=O)N[C@H](COC(=O)[C@@H](CC=C)CC(=O)OC(C)(C)C)Cc1ccccc1	0	0	0	0	0	-
CCC(=O)N1CCCC(C)(C(=O)Nc2ccc(OC(F)F)cc2)C1 (stereo not given)	0	0	0	-	0	-
Cn1c(=O)c2c(nc(NCc3ccco3)n2C)n(C)c1=O	0	0	0	0	0	-
O=c1cc(CN2CCN(c3cccc(Cl)c3)CC2)c2cc(O)c(-c3ccccc3)cc2o1	0	39	0	0	0	0
CC(C)C[C@@H]1Cc2[nH][nH]c(=O)c2[C@H](C)O1	0	0	0	-	0	-
Cn1cc(-c2cccc(Cl)c2)cc(C#N)c1=O	0	0	0	0	0	-
COc1cccc2c(=O)c3cccc(N)c3[nH]c12	32.8	38.5	0	0	0	0
Cc1cc(C)c2nc(N3C(=O)C(O)=C(C(=O)c4ccco4)C3c3ccco3)sc2c1 (stereo not given)	0	39.4	0	0	0	0
Cc1ccc(N=C2SC(C(=O)Nc3ccc(OC(F)(F)F)cc3)C(N)=C2C(=O)Nc2c(C)cc(C)cc2C)cc1 (stereo not given)	0	33	0	0	0	0
N#C/C(=C/c1cn(-c2ccccc2)nc1-c1cccc(S(=O)(=O)N2CCCC2)c1)C(=O)NCc1ccco1	0	46	0	0	0	49
CCCOc1ccc(C(=O)N/N=C/c2ccc(-c3ccc(S(=O)(=O)Nc4ncccn4)cc3)o2)cc1	0	32.2	0	0	0	49.1
COc1cc(C#N)c(NS(=O)(=O)c2ccc3[nH]c(=O)sc3c2)cc1OC	0	0	0	0	0	-
